Several values for one entry are separate records, joined by “and”; a condition that tells them apart may be missing. Equal values may be shown once. Records with an inconclusive call do not appear. Where a call stands in place of a potency, no number is given. Activity calls are given as the source filed them. No rule for the calls is given here.

From PubChem BioAssay (Tox21) come the findings set out here.
Potency is read from the fitted curve at half-maximal effect.

This test in a line: qHTS assay to identify small molecule antagonists of the estrogen related receptor signaling pathway with the pleiotropic PPARgamma coactivator (PGC) from Tox21 10K library (AID 1224841). Also: actives are mostly falling curves and most rising ones were filed inactive; nearly all actives have a fitted effect of over 50% in size. Conditions: PGC/ERR reporter cell line, ONE-Glo luciferase, 18 h; series mostly up to 92.4 µM. From the text: U.S. Tox21 Program National Center for Advancing Translational Sciences [NCATS] NIH Chemical Genomics Center [NCGC] U.S. Environmental Protection Agency [EPA] National Institutes of Environmental Health Sciences [NIEHS] National Toxicology Program [NTP] U.S. Food and Drug Administration [FDA] Tox21 Assay Overview: Estrogen related receptors (ERRs), the first orphan nuclear receptors discovered, play an important role in the control of cellular energy metabolism. ERRs are required for high-energy production in response to the environmental challenges. The pleiotropic PPARgamma coactivator (PGC) is a major partner of ERR and a key regulator in energy homeostasis. Together they have been implicated in the etiology of metabolic disorders such as Type 2 diabetes and metabolic syndrome. ERR-alpha was also identified as an adverse marker for breast cancer progression; ERR-alpha-positive tumors have a poor prognosis. To screen and to identify environmental compounds that perturb the ERR and PGC/ERR signaling pathways could provide valuable information for potential therapeutic or preventive measures in the treatment of metabolic disease. For identifying PGC/ERR antagonists, PGC/ERR cell line (provided by NTP) has been used to screen Tox21 10K library.
Tox21 Assay Protocol Summary: The PGC/ERR cells were dispensed at 2,000 cells/5 ul/well in 1536-well white plates using a Multidrop dispenser. After the assay plates were incubated at a 37 C/5% CO2 incubator for 6 hours, 23 nL of compounds dissolved in DMSO, positive and negative controls or DMSO only was transferred to the assay plate by a pin tool. The plates were incubated at 37 C for 18 hours. 4 ul/well of One-Glo reagent was added into the assay plates using a Flying Reagent Dispenser. After 30-minute incubation at room temperature, the luminescence intensity in the plates was measured using a ViewLux plate reader.
Background: Quantitative high-throughput screening tests each substance at several concentrations.
In the case of `CCCCCc1ccc(Cl)cc1`, the Potency result was “inactive”.

Regarding `C=C(CC)C(=O)c1ccc(OCC(=O)O)c(Cl)c1Cl`, the Potency was 30.4 µM (active) and 29.8 µM (active).

`Nc1ccc(NCCO)c([N+](=O)[O-])c1`: the Potency result is “inactive”.

As to `O=C(/C=C/c1ccccc1)OC/C=C/c1ccccc1`, the Potency result was “inactive”.

As to `CCCc1ccc(OCC(=O)N2CCN(C(=O)COc3ccc(CCC)cc3OC)CC2)c(OC)c1`, the Potency was 16.8 µM (active).

As for `Cc1ccc(C(C)C)cc2c(C)ccc1-2`, the Potency result was “inactive”.

With `O=[N+]([O-])c1ccc(O)cc1C(F)(F)F`, the Potency result is “inactive”.

For the molecule `Cc1c(C)c([N+](=O)[O-])c(C(C)(C)C)c([N+](=O)[O-])c1C`, the Potency result was “inactive”.

As for `CC1(C)[C@@H](O)CC[C@]2(C)[C@H]3C(=O)C=C4[C@@H]5C[C@@](C)(C(=O)O)CC[C@]5(C)CC[C@@]4(C)[C@]3(C)CC[C@@H]12`, the Potency result is “inactive”.

Take `C#C[C@]1(OC(C)=O)CC[C@H]2[C@@H]3CCC4=C[C@@H](OC(C)=O)CC[C@@H]4[C@H]3CC[C@@]21C`: the Potency was 21.1 µM (active).

Consider `Cc1ccc(-c2ccccc2)cc1`, for which the Potency entry is “inactive”.

Turning to `Cc1c(F)c(N2CCNC(C)C2)cc2c1c(=O)c(C(=O)O)cn2C1CC1` (stereo not given), the Potency result is “inactive”.

For the molecule `O=C(O)c1cc(N=Nc2ccc([N+](=O)[O-])cc2)ccc1O`, the Potency entry was “inactive”.

Consider `C1CCC(SSC2CCCCC2)CC1`, for which the Potency result was “inactive”.

On to `Nc1nc2c(ncn2COCCO)c(=O)[nH]1`, for which the Potency result was “inactive”.

In the case of `CN(C)[C@@H](CCOc1cccc2ccccc12)c1ccccc1`, the Potency result is “inactive”.

`O=S(=O)(O)c1ccc(Nc2nc(Nc3ccc(/C=C/c4ccc(Nc5nc(Nc6ccc(S(=O)(=O)O)cc6)nc(N(CCO)CCO)n5)cc4S(=O)(=O)O)c(S(=O)(=O)O)c3)nc(N(CCO)CCO)n2)cc1`: the Potency entry was “inactive”.

Consider `CC1(C)CCC[C@]2(C)[C@H]3CCO[C@]3(C)CC[C@@H]12`, for which the Potency result was “inactive”.

As to `CC(=O)[C@H]1CC[C@H]2[C@@H]3CCC4=CC(=O)CC[C@]4(C)[C@H]3CC[C@]12C`, the Potency was 27.1 µM (active) and 13.7 µM (active).

Consider `O=C(O)O`, for which the activity, negative = inhibition was 259% [at 8.39 µM] (inactive).

For the molecule `Cc1cc(C(C)(C)C)cc(C)c1CC1=NCCN1`, the Potency result is “inactive”.

As for `OCCN1CCN(CCCN2c3ccccc3Sc3ccc(C(F)(F)F)cc32)CC1`, the Potency entry was “inactive”.

Consider `CCCCCCC1CCCC(=O)O1` (stereo not given), for which the Potency entry is “inactive”.

As to `CC(C)OC(=O)C(O)(CC(=O)O)CC(=O)O`, the Potency result was “inactive”.

For `Cc1c(C)c2c(c(C)c1OC(=O)c1cccnc1)CC[C@@](C)(CCC[C@H](C)CCC[C@H](C)CCCC(C)C)O2`, the Potency entry was “inactive”.

`C#CC1(O)CC[C@H]2[C@@H]3CCC4=CCCC[C@@H]4[C@H]3CC[C@@]21C` (stereo not given in full): the Potency entry was “inactive”.

For the molecule `CN1CCN2c3ccccc3Cc3ccccc3C2C1` (stereo not given), the Potency entry was “inactive”.

Turning to `CC(C)(C)C1CCC(=O)CC1`, the Potency entry was “inactive”.

Regarding `CCCCC(CC)CN1CN(CC(CC)CCCC)CC(C)(N)C1` (stereo not given), the Potency entry was “inactive”.

In the case of `Cc1c(N)cccc1C(F)(F)F`, the Potency result is “inactive”.

`CCCCCCOC(=O)C(C)CC` (stereo not given): the Potency result was “inactive”.

As for `O=C(O)c1cc(=O)c2ccccc2o1`, the Potency result is “inactive”.

On to `COc1cc(/C=C/c2ccccc2)oc(=O)c1`, for which the Potency entry was “inactive”.

On to `CCCCCCCCCCCCCC[N+](C)(C)Cc1ccccc1`, for which the Potency was 31.1 µM (active) and 11.9 µM (active) and 15.8 mM (active).

For `C[Si](Cl)(c1ccccc1)c1ccccc1`, the Potency entry was “inactive”.

Regarding `S=c1nccc[nH]1`, the Potency result was “inactive”.

As to `CC(C)=CCNc1ncnc2c1ncn2[C@@H]1O[C@H](CO)[C@@H](O)[C@H]1O`, the Potency result is “inactive”.

In the case of `CCCCCCCC/C=C\CCCCCCCCN`, the Potency result is “inactive”.

Take `Cc1cc(-c2ccc(N=Nc3cc(S(=O)(=O)O)c4ccccc4c3N)c(C)c2)ccc1N=Nc1cc(S(=O)(=O)O)c2ccccc2c1N`: the Potency is 12.3 µM (active).

For the molecule `O=C(O)CCN(C1(C(=O)NO)CCCC1)S(=O)(=O)c1ccc(Oc2ccc(F)cc2)cc1`, the Potency entry is “inactive”.
